Screening data (PubChem BioAssay)
NIH3T3 tox = NIH 3T3 cell cytotoxicity | NIH 3T3 viability, CellTiter-Glo ATP luminescence, 48-72 h | Potency, µM (series often up to 96.7 µM), actives largely listed as inhibitors | hit rate 4.3% among 94,000 | AID 1345082; note: nearly all actives have a fitted effect of over 55% in size
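First NIH 3T3 cells are plated at 400 cells/well; next compound is pinned in; then plates incubate 48 or 72 hr at 37 °C; finally CellTiter-Glo is added and luminescence read after 10 min.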
HEK cytotox = kills HEK 293 cells. HEK 293 viability, ATP luminescence (CellTiter-Glo), 48-72 h. Potency, µM (series often up to 115 µM), hits mostly inhibitors. AID 1345083. hit rate 6.6% among 94,000; note: nearly all actives have a fitted effect of over 60% in size
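250 HEK 293 cells/well; compound by pintool; incubated 48 or 72 hr at 37 degree Celsius; CellTiter-Glo added, 10 min RT, luminescence imaged.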
Luciferase inh = inhibitors of firefly (Photinus pyralis) luciferase | hit rate 2.5% among 76,000 | Potency, µM (series often up to 115 µM), hits mostly inhibitors | purified P. pyralis luciferase, luminescence, biochemical | AID 1347043 | P08659; note: nearly all actives have a fitted effect of over 65% in size
Target sequence (P08659 whole entry, looked up): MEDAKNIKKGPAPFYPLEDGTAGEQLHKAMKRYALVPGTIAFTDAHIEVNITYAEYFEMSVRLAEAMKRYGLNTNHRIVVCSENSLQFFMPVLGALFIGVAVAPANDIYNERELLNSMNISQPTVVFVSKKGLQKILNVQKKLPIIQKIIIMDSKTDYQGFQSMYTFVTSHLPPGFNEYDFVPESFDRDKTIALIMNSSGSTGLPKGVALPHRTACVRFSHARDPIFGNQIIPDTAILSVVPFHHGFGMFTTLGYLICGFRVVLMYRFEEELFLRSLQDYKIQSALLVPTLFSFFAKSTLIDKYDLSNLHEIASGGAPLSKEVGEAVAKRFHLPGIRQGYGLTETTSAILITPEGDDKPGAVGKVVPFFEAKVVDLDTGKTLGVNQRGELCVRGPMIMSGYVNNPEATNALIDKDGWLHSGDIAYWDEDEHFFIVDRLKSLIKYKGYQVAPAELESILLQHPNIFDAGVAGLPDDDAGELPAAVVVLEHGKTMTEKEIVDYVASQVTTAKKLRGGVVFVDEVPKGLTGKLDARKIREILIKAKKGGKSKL
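Cell-free enzyme assay, 10nM P. pyralis luciferase, luciferin and ATP each at 10uM. Inhibition profiled over a 6-point titration, read as luminescence.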
hNpr1 antagonist = antagonists of human natriuretic peptide receptor Npr1. P16066. AID 1347048. HEK293 hNpr1 GloSensor cGMP, ANP-stimulated luminescence. Potency, µM (highest dose often 46.3 µM), actives largely listed as inhibitors. hit rate 1.6% among 76,000; calls by dose curve; note: nearly all actives have a fitted effect of over 60% in size
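Compound pre-incubated 30 min at room temperature on GloSensor-loaded HEK293 cells stably carrying hNpr1 and the pGS-40F cGMP biosensor. Stimulation uses hNppA at 0.1 nM final; luminescence is taken at baseline and 20 min post-agonist.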
GPT2 inh = blocks human glutamate pyruvate transaminase 2; Q8TD30; Recombinant GPT2, coupled pyruvate oxidase/HRP Amplex Red fluorescence; Potency, µM (top dose mostly 57.7 µM), hits mostly inhibitors; hit rate 0.25% among 100,000; AID 1671188; note: nearly all actives have a fitted effect of over 60% in size
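Recombinant GPT2 (10ng/uL) with 250uM a-KG and 2mM L-alanine, 30 min at room temperature, in HEPES pH 7.5 buffer. Pyruvate detected by pyruvate oxidase/HRP/Amplex Red fluorescence after 30 min in the dark; AOA (50uM) as positive control.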
Of the large screens only hits and unclear results are named; the others gave an inactive call. Rows were chosen to be rich in hits. Some 10% of all compounds tested hit in one or more screens of this group. Unless noted, calls come from the whole dose curve; as a rule, active = well fitted curve in the direction sought with a large enough effect; inconclusive = small, poorly fitted or top-dose-only effect, or another doubt; inactive = no such curve, though single readings can be large; an effect the other way counts as inactive or inconclusive.

Cc1noc(C)c1CC(=O)NC1CCCc2c1[nH]c1ccc(F)cc21 (centres undefined)	NIH3T3 tox inconclusive, HEK cytotox inconclusive
O=C(Nc1ccc(C2(C(=O)O)CCC2)cc1)C1CC1	none
COc1ccc(CN2CCCCCNC(=O)CC2c2ccccc2)cc1Cn1ccnc1 (centres undefined)	NIH3T3 tox 39.8µM, HEK cytotox 35.5µM
CC(C)N[C@H]1CC(C)(C)[C@@H]2C[C@@](C)(O)CC[C@]12CCC(=O)NCCc1c[nH]c2ccccc12	NIH3T3 tox inconclusive, HEK cytotox inconclusive
COc1ccccc1Nc1ccnc(N2CCC[C@H]2C(=O)N2CCC(Cc3ccccc3)CC2)n1	NIH3T3 tox inconclusive, HEK cytotox 39.8µM (no result: Luciferase inh, hNpr1 antagonist)
CC1CCN(C(=O)c2cc3c(s2)CCN(C(=O)c2ccc(Cl)cc2)C3)CC1	NIH3T3 tox inconclusive, HEK cytotox 39.8µM
COc1cccc(CCC(=O)N2CCC(Cc3nc(C4CCOCC4)no3)CC2)c1	none
COC[C@@H]1CCCN1Cc1cn(-c2ccccc2)nc1-c1ccc(OC)cc1F	NIH3T3 tox inconclusive, HEK cytotox inconclusive, Luciferase inh inconclusive
CCC(=O)c1c(O)cc(O)cc1O	GPT2 inh 5.01µM (no result: NIH3T3 tox, HEK cytotox, Luciferase inh, hNpr1 antagonist)
CN1CCC(N2CC[C@H](c3nc4ccccc4[nH]3)C2)CC1	Luciferase inh 70.8µM
N#Cc1ccc(CN2CCC3(C2)C(=O)N(c2ccccc2)c2ccccc23)cc1 (centres undefined)	NIH3T3 tox inconclusive, HEK cytotox 15.8µM (no result: Luciferase inh, hNpr1 antagonist)
COc1ccc2nc([C@H]3CCN(Cc4ccc(C(=O)O)cc4)C3)[nH]c2c1	Luciferase inh inconclusive
COc1ccc(NC(=O)Cn2c(-c3ccc(F)cc3)nc(C)c(CCO)c2=O)cc1Cl	NIH3T3 tox inconclusive, HEK cytotox 35.5µM
CCC(=O)N(C1CCOCC1)C1CCN(S(=O)(=O)c2ccc(C(F)(F)F)cc2)CC1	none
COCCNc1ncc(-c2ccsc2)c2c1OCC2	NIH3T3 tox inconclusive, HEK cytotox inconclusive, Luciferase inh 22.4µM
Cc1nn(-c2ccccc2)c2c1C(C)N(CC1CN(C(=O)c3ccccc3Cl)C1)C2=O (centres undefined)	NIH3T3 tox inconclusive, HEK cytotox 50.1µM (no result: Luciferase inh, hNpr1 antagonist, GPT2 inh)
CC(C)N1C(=O)C2(CCCC2)C1C(=O)NC1CC1 (centres undefined)	none
CC1(O)CCCN(Cc2cc3cc4c(cc3nc2-c2ccc(Cl)cc2)OCO4)C1 (centres undefined)	NIH3T3 tox inconclusive, HEK cytotox inconclusive, Luciferase inh 32µM
COc1ccccc1CCC(=O)N[C@@H]1CN(c2ccncn2)C[C@H]1CN(C)C	none
COc1ccc(CC2CCOC3(CCN(C(=O)c4cc5ccccc5[nH]4)CC3)C2)cc1 (centres undefined)	NIH3T3 tox inconclusive, HEK cytotox 31.6µM
COc1ccc(Nc2ccnc(N3CCCC(C(=O)NCCc4ccc(F)cc4)C3)n2)cc1 (centres undefined)	NIH3T3 tox 25.1µM, HEK cytotox 31.6µM (no result: Luciferase inh, hNpr1 antagonist)
Cc1ccc(CN2C(=O)[C@@H]3C[C@@H](O)CN3C3(CN(CC4CCCCC4)C3)C2=O)o1	NIH3T3 tox inconclusive
COc1ccc(/C=C/c2ccc3c(c2)C(=O)N2C[C@@H](NC(=O)CC(C)(C)CC(=O)O)C[C@H]2C(=O)N3)cc1	NIH3T3 tox inconclusive, HEK cytotox inconclusive, Luciferase inh inconclusive
CCCCc1nn(CC(=O)NCc2cccc3[nH]ccc23)c(=O)n1CC	none
CN(Cc1cccc2ncccc12)C(=O)CN1CCOC1=O	none
COCC(=O)NCCNC(=O)c1cccc(-c2ccc(SC)cc2)c1	HEK cytotox inconclusive (no result: Luciferase inh, hNpr1 antagonist)
COc1cccc2c1OCC(C(=O)N1CCC(c3noc(C)n3)CC1)C2 (centres undefined)	GPT2 inh inconclusive
O=C(Nc1ccc(Cl)cc1)N1CCn2c(nn(-c3ccc(C(F)(F)F)cc3)c2=O)C1	NIH3T3 tox inconclusive, HEK cytotox inconclusive, hNpr1 antagonist inconclusive
CC(C)N1C[C@@H]2C[C@H]1C(=O)N(Cc1ccccc1)c1ccccc1O2	NIH3T3 tox 50.1µM, HEK cytotox inconclusive
CC1(C(=O)NCC2CC2)CCc2cnc(NCc3ccccc3)nc21 (centres undefined)	NIH3T3 tox inconclusive, HEK cytotox 39.8µM
